Experimental findings from article PMC11006913 are described below.

Numbering of substitutions follows the chain as printed.

What all share (assay): PBM; 200 nM protein, PBS
Holding throughout (details): dsDNA, one strand shown

For experiment [1], the target named is T1, SIX6 (Homo sapiens, UniProt O95475 114-200, L167I).
T1 sequence: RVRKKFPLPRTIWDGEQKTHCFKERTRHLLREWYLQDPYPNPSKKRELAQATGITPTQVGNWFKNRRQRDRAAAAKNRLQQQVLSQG

Experiment [2] deals with T2, SIX6 (Homo sapiens, UniProt O95475 114-200, L143V).
T2 sequence: T1 sequence with L30V, I54L

In experiment [3] the target is T3, SIX6 (Homo sapiens, UniProt O95475 114-200, H141N).
T3 sequence: T1 sequence with H28N, I54L

For experiment [4], the target named is T4, SIX6 (Homo sapiens, UniProt O95475 114-200, T165P).
T4 sequence: T1 sequence with T52P, I54L

The target in experiment [5] is T5, SIX6 (Homo sapiens, UniProt O95475 114-200, L167M).
T5 sequence: T1 sequence with I54M

Experiment [6] has as its target T6, SIX6 (Homo sapiens, UniProt O95475 114-200, L143M).
T6 sequence: T1 sequence with L30M, I54L

The target in experiment [7] is T7, SIX6 (Homo sapiens, UniProt O95475 114-200, L143I).
T7 sequence: T1 sequence with L30I, I54L

The target in experiment [8] is T8, SIX6 (Homo sapiens, UniProt O95475 114-200, T165G).
T8 sequence: T1 sequence with T52G, I54L

Experiment [9] deals with T9, SIX6 (Homo sapiens, UniProt O95475 114-200, T139Q).
T9 sequence: T1 sequence with T26Q, I54L

The target in experiment [10] is ALX1 (Homo sapiens, UniProt Q15699 118-204, L144V).
ALX1 (Homo sapiens, UniProt Q15699 118-204, L144V), sequence (Q15699 118-204 L144V): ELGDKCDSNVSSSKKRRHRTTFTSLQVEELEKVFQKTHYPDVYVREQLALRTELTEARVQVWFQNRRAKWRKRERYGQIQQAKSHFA
Experiment [11] concerns the target HOXD13 (Homo sapiens, UniProt P35453 263-343, T313R).
Experiment [12] has as its target T10, SIX6 (Homo sapiens, UniProt O95475 114-200, T165A).
T10 sequence: T1 sequence with T52A, I54L

Experiment [13] has as its target ALX1 (Homo sapiens, UniProt Q15699 118-204, L144R).
Experiment [14] addresses HOXD13 (Homo sapiens, UniProt P35453 263-343).
Experiment [15] has as its target T11, SIX6 (Homo sapiens, UniProt O95475 114-200, L167V).
T11 sequence: T1 sequence with I54V

The target of experiment [16] is T12, SIX6 (Homo sapiens, UniProt O95475 114-200).
T12 sequence: T1 sequence with I54L

The target in experiment [17] is T13, SIX6 (Homo sapiens, UniProt O95475 114-200, T165I).
T13 sequence: T1 sequence with T52I, I54L

In experiment [18] the target is HOXD13 (Homo sapiens, UniProt P35453 263-343, T313A).
HOXD13 (Homo sapiens, UniProt P35453 263-343, T313A), sequence (P35453 263-343 T313A): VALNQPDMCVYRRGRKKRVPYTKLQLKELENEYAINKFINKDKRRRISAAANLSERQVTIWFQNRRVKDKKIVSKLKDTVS
Experiment [19] addresses ALX1 (Homo sapiens, UniProt Q15699 118-204).
The target of experiment [20] is MSX2 (Homo sapiens, UniProt P35548 130-214, R199I).
MSX2 (Homo sapiens, UniProt P35548 130-214, R199I), sequence (P35548 130-214 R199I): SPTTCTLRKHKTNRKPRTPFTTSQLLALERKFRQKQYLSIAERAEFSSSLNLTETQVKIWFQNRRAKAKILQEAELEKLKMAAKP
The target of experiment [21] is MSX2 (Homo sapiens, UniProt P35548 130-214).
MSX2 (Homo sapiens, UniProt P35548 130-214), sequence (P35548 130-214): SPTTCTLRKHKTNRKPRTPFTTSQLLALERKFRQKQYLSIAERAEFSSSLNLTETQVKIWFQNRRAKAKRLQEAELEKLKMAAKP
The target of experiment [22] is MSX2 (Homo sapiens, UniProt P35548 130-214, F161Y).
MSX2 (Homo sapiens, UniProt P35548 130-214, F161Y), sequence (P35548 130-214 F161Y): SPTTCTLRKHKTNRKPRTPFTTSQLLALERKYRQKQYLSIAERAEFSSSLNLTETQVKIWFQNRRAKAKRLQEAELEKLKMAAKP
Experiment [23] has as its target NKX3-2 (Homo sapiens, UniProt P78367 192-278, P234S).
The target of experiment [24] is NKX3-2 (Homo sapiens, UniProt P78367 192-278).
NKX3-2 (Homo sapiens, UniProt P78367 192-278), sequence (P78367 192-278): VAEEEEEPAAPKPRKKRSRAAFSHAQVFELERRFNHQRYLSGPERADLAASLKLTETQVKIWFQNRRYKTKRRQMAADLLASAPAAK
Experiment [25] deals with HOXA2 (Homo sapiens, UniProt O43364 129-215, R185T).
HOXA2 (Homo sapiens, UniProt O43364 129-215, R185T), sequence (O43364 129-215 R185T): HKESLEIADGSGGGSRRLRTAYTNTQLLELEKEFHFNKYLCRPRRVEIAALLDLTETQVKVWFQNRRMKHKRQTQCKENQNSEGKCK
In experiment [26] the target is HOXA2 (Homo sapiens, UniProt O43364 129-215, R185K).
HOXA2 (Homo sapiens, UniProt O43364 129-215, R185K), sequence (O43364 129-215 R185K): as the sequence (O43364 129-215 R185T) above, with T57K counted along it
For experiment [27], the target named is HOXA2 (Homo sapiens, UniProt O43364 129-215, Y150S).
HOXA2 (Homo sapiens, UniProt O43364 129-215, Y150S), sequence (O43364 129-215 Y150S): as the sequence (O43364 129-215 R185T) above, with Y22S, T57R counted along it
In experiment [28] the target is HOXA2 (Homo sapiens, UniProt O43364 129-215).
HOXA2 (Homo sapiens, UniProt O43364 129-215), sequence (O43364 129-215): as the sequence (O43364 129-215 R185T) above, with T57R counted along it
Experiment [29] has as its target HOXA4 (Homo sapiens, UniProt Q00056 201-287, W262R).
In experiment [30] the target is HOXA4 (Homo sapiens, UniProt Q00056 201-287, R217L).
HOXA4 (Homo sapiens, UniProt Q00056 201-287, R217L), sequence (Q00056 201-287 R217L): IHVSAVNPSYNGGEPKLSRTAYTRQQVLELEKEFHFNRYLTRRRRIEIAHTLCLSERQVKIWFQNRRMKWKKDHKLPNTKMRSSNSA
Experiment [31] addresses HOXA4 (Homo sapiens, UniProt Q00056 201-287).

HOXA4 (Homo sapiens, UniProt Q00056 201-287), sequence (Q00056 201-287): as the sequence (Q00056 201-287 R217L) above, with L17R counted along it
ALX1 (Homo sapiens, UniProt Q15699 118-204), sequence (Q15699 118-204): as the sequence (Q15699 118-204 L144V) above, with V27L counted along it
ALX1 (Homo sapiens, UniProt Q15699 118-204, L144R), sequence (Q15699 118-204 L144R): as the sequence (Q15699 118-204 L144V) above, with V27R counted along it
NKX3-2 (Homo sapiens, UniProt P78367 192-278, P234S), sequence (P78367 192-278 P234S): as the sequence (P78367 192-278) above, with P43S counted along it
HOXA4 (Homo sapiens, UniProt Q00056 201-287, W262R), sequence (Q00056 201-287 W262R): as the sequence (Q00056 201-287 R217L) above, with L17R, W62R counted along it
HOXD13 (Homo sapiens, UniProt P35453 263-343, T313R), sequence (P35453 263-343 T313R): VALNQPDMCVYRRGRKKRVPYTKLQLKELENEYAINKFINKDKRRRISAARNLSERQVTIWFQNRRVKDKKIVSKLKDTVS
HOXD13 (Homo sapiens, UniProt P35453 263-343), sequence (P35453 263-343): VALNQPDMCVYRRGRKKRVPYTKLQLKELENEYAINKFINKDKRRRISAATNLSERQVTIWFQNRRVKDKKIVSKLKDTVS

For the sequence CGGGCCGC, the binding signal with SIX6 [1] is 9.03 upbm affinity estimate (log intensity, higher = more binding, comparable within an allelic series); with SIX6 [2], 8.81 upbm affinity estimate (log intensity, higher = more binding, comparable within an allelic series); in the experiment with SIX6 [3], 9.05 upbm affinity estimate (log intensity, higher = more binding, comparable within an allelic series); with SIX6 [4], 8.75 upbm affinity estimate (log intensity, higher = more binding, comparable within an allelic series); with SIX6 [5], 8.94 upbm affinity estimate (log intensity, higher = more binding, comparable within an allelic series); with SIX6 [6], 8.95 upbm affinity estimate (log intensity, higher = more binding, comparable within an allelic series). The binding signal with SIX6 [7] is 8.91 upbm affinity estimate (log intensity, higher = more binding, comparable within an allelic series); with SIX6 [8] it was 8.87 upbm affinity estimate (log intensity, higher = more binding, comparable within an allelic series); with SIX6 [9], 8.94 upbm affinity estimate (log intensity, higher = more binding, comparable within an allelic series); in the experiment with ALX1 [10] it was 6.4 upbm affinity estimate (log intensity, higher = more binding, comparable within an allelic series); in the experiment with HOXD13 [11], 9.48 upbm affinity estimate (log intensity, higher = more binding, comparable within an allelic series); with SIX6 [12], 9.01 upbm affinity estimate (log intensity, higher = more binding, comparable within an allelic series). Further, the binding signal with ALX1 [13] was 6.44 upbm affinity estimate (log intensity, higher = more binding, comparable within an allelic series); in the experiment with HOXD13 [14], 9.34 upbm affinity estimate (log intensity, higher = more binding, comparable within an allelic series); with SIX6 [15], 8.94 upbm affinity estimate (log intensity, higher = more binding, comparable within an allelic series); with SIX6 [16], 9.02 upbm affinity estimate (log intensity, higher = more binding, comparable within an allelic series); in the experiment with SIX6 [17], 8.91 upbm affinity estimate (log intensity, higher = more binding, comparable within an allelic series); with HOXD13 [18], 9.63 upbm affinity estimate (log intensity, higher = more binding, comparable within an allelic series). Besides, in the experiment with ALX1 [19], the binding signal is 6.51 upbm affinity estimate (log intensity, higher = more binding, comparable within an allelic series).
For CCCCAGCG, the binding signal with SIX6 [1] was 9.09 upbm affinity estimate (log intensity, higher = more binding, comparable within an allelic series); with SIX6 [2], 8.99 upbm affinity estimate (log intensity, higher = more binding, comparable within an allelic series); with SIX6 [3] it was 9.25 upbm affinity estimate (log intensity, higher = more binding, comparable within an allelic series); in the experiment with SIX6 [4], 9.01 upbm affinity estimate (log intensity, higher = more binding, comparable within an allelic series); with SIX6 [5], 9.24 upbm affinity estimate (log intensity, higher = more binding, comparable within an allelic series); with SIX6 [6] it was 9.04 upbm affinity estimate (log intensity, higher = more binding, comparable within an allelic series). The binding signal with SIX6 [7] was 9 upbm affinity estimate (log intensity, higher = more binding, comparable within an allelic series); with SIX6 [8], 9.14 upbm affinity estimate (log intensity, higher = more binding, comparable within an allelic series); with SIX6 [9], 9.23 upbm affinity estimate (log intensity, higher = more binding, comparable within an allelic series); with MSX2 [20], 9.51 upbm affinity estimate (log intensity, higher = more binding, comparable within an allelic series); with SIX6 [12], 9.18 upbm affinity estimate (log intensity, higher = more binding, comparable within an allelic series); with MSX2 [21] it was 9.6 upbm affinity estimate (log intensity, higher = more binding, comparable within an allelic series). For the same sequence, the binding signal with SIX6 [15] is 9.13 upbm affinity estimate (log intensity, higher = more binding, comparable within an allelic series); with SIX6 [16], 9.15 upbm affinity estimate (log intensity, higher = more binding, comparable within an allelic series); with SIX6 [17], 9.2 upbm affinity estimate (log intensity, higher = more binding, comparable within an allelic series); with MSX2 [22], 9.52 upbm affinity estimate (log intensity, higher = more binding, comparable within an allelic series); with NKX3-2 [23], 10.5 upbm affinity estimate (log intensity, higher = more binding, comparable within an allelic series); in the experiment with NKX3-2 [24] it was 10.6 upbm affinity estimate (log intensity, higher = more binding, comparable within an allelic series).
CGCGTGGC: the binding signal with SIX6 [1] is 9.04 upbm affinity estimate (log intensity, higher = more binding, comparable within an allelic series); with SIX6 [2], 8.85 upbm affinity estimate (log intensity, higher = more binding, comparable within an allelic series); with SIX6 [3] it was 9.07 upbm affinity estimate (log intensity, higher = more binding, comparable within an allelic series); with SIX6 [4] it was 8.86 upbm affinity estimate (log intensity, higher = more binding, comparable within an allelic series); with SIX6 [5], 8.92 upbm affinity estimate (log intensity, higher = more binding, comparable within an allelic series); with SIX6 [6], 8.96 upbm affinity estimate (log intensity, higher = more binding, comparable within an allelic series). For the same sequence, the binding signal in the experiment with SIX6 [7] is 8.93 upbm affinity estimate (log intensity, higher = more binding, comparable within an allelic series); in the experiment with SIX6 [8], 9 upbm affinity estimate (log intensity, higher = more binding, comparable within an allelic series); in the experiment with HOXA2 [25] it was 7.16 upbm affinity estimate (log intensity, higher = more binding, comparable within an allelic series); in the experiment with SIX6 [9] it was 9.1 upbm affinity estimate (log intensity, higher = more binding, comparable within an allelic series); in the experiment with MSX2 [20], 9.55 upbm affinity estimate (log intensity, higher = more binding, comparable within an allelic series); with SIX6 [12], 8.98 upbm affinity estimate (log intensity, higher = more binding, comparable within an allelic series). The binding signal with HOXA2 [26] is 10.4 upbm affinity estimate (log intensity, higher = more binding, comparable within an allelic series); with MSX2 [21] it was 9.66 upbm affinity estimate (log intensity, higher = more binding, comparable within an allelic series); with SIX6 [15], 8.96 upbm affinity estimate (log intensity, higher = more binding, comparable within an allelic series); in the experiment with SIX6 [16] it was 8.97 upbm affinity estimate (log intensity, higher = more binding, comparable within an allelic series); in the experiment with SIX6 [17] it was 9.02 upbm affinity estimate (log intensity, higher = more binding, comparable within an allelic series); with MSX2 [22], 9.65 upbm affinity estimate (log intensity, higher = more binding, comparable within an allelic series). Besides, the binding signal with HOXA2 [27] was 10.3 upbm affinity estimate (log intensity, higher = more binding, comparable within an allelic series); with HOXA2 [28] it was 7.31 upbm affinity estimate (log intensity, higher = more binding, comparable within an allelic series).
Turning to GTATCATA, the binding signal with SIX6 [1] is 11.5 upbm affinity estimate (log intensity, higher = more binding, comparable within an allelic series); with HOXA4 [29], 10.3 upbm affinity estimate (log intensity, higher = more binding, comparable within an allelic series); in the experiment with SIX6 [2] it was 10.5 upbm affinity estimate (log intensity, higher = more binding, comparable within an allelic series); with SIX6 [3], 11.5 upbm affinity estimate (log intensity, higher = more binding, comparable within an allelic series); with SIX6 [4], 9.93 upbm affinity estimate (log intensity, higher = more binding, comparable within an allelic series); with SIX6 [5] it was 10.8 upbm affinity estimate (log intensity, higher = more binding, comparable within an allelic series). The binding signal with SIX6 [6] is 11.2 upbm affinity estimate (log intensity, higher = more binding, comparable within an allelic series); in the experiment with SIX6 [7], 10.6 upbm affinity estimate (log intensity, higher = more binding, comparable within an allelic series); with SIX6 [8], 11.5 upbm affinity estimate (log intensity, higher = more binding, comparable within an allelic series); in the experiment with HOXA4 [30], 10.6 upbm affinity estimate (log intensity, higher = more binding, comparable within an allelic series); with SIX6 [9], 11.3 upbm affinity estimate (log intensity, higher = more binding, comparable within an allelic series); with SIX6 [12], 11.4 upbm affinity estimate (log intensity, higher = more binding, comparable within an allelic series). The binding signal with HOXA4 [31] was 11 upbm affinity estimate (log intensity, higher = more binding, comparable within an allelic series); with SIX6 [15], 11.3 upbm affinity estimate (log intensity, higher = more binding, comparable within an allelic series); in the experiment with SIX6 [16] it was 11.2 upbm affinity estimate (log intensity, higher = more binding, comparable within an allelic series); with SIX6 [17] it was 11.3 upbm affinity estimate (log intensity, higher = more binding, comparable within an allelic series).
